Data reported in ChEMBL document CHEMBL3433997, “St. Jude Leishmania screening dataset” (2016).

Columns and labels:
Format in all cases: functional
[1] = target: Solute carrier family 2, facilitated glucose transporter member 1 (Homo sapiens) (UniProt P11166); assay: ST_JUDE_LEISH: Cytotoxicity at 2uM final concentration against transgenic Leishmania Mexicana promastigotes LmGLUT1 that are glucose transport deficient and complemented with the human glucose transporter GLUT1. Activity is measured by DNA content using SYBR green in vitro
[2] = target: Hexose transporter 1 (Plasmodium falciparum) (UniProt O97467); assay: ST_JUDE_LEISH: Cytotoxicity at 2uM final concentration against transgenic Leishmania Mexicana promastigotes LmPfHT that are glucose transport deficient and complemented with the Plasmodium falciparum hexose transporter. Activity is measured by DNA content using SYBR green in vitro
[3] = target: Glucose transporter (Leishmania mexicana) (UniProt O61059); assay: ST_JUDE_LEISH: Cytotoxicity at 2uM final concentration against transgenic Leishmania Mexicana promastigotes LmGT2 that are glucose transport deficient and complemented with the L. Mexicana glucose transporter 2. Activity is measured by DNA content using SYBR green in vitro

Solute carrier family 2, facilitated glucose transporter member 1 (Homo sapiens), sequence (P11166 whole entry): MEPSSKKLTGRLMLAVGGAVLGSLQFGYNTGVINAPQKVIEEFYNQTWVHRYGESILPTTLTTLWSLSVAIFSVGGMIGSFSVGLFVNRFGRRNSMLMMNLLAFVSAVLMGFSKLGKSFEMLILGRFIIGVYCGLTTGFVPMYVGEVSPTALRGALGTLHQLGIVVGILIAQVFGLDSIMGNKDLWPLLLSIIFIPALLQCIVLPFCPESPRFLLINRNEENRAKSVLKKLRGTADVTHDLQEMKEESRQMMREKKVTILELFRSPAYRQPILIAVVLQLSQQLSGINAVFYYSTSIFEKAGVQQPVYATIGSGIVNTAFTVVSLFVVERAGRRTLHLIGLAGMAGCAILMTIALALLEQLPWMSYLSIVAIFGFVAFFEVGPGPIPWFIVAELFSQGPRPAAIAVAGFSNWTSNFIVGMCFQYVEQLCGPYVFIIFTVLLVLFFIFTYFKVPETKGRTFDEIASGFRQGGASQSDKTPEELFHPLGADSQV

`Cc1cc(N)c2cc(NC(=O)c3ccc4ccccc4c3)ccc2n1` was tested, and the inhibition [1] was 3.68%, the inhibition [2] was 4.64% and the inhibition [3] was 3.57%.
Work on `CCc1ccc(NC(=O)c2ccc(CN3CCCN(CCC(C)C)CC3)cc2)cc1` yielded an inhibition [1] of 7.61%, an inhibition [2] of 4.69% and an inhibition [3] of 5.85%.
Compound `NC1CCCN(Cc2cccc(-c3ccc(-c4nc5cc(F)ccc5[nH]4)cc3)c2)C1` (centres undefined) has an inhibition [1] of 3.55%, an inhibition [2] of 3.14% and an inhibition [3] of 3.43%.
